Experimental data: the supplement of paper PMC3334620
The full ranking holds about 33,000 sequences; the median of “E-score (-0.5 to 0.5)” is about -0.016, and the highest 2% start at about 0.32. The entries come from a sample that favours the highest values as a whole.

Target: T1, Stp1 (UniProt B3LFK1)
T1 sequence: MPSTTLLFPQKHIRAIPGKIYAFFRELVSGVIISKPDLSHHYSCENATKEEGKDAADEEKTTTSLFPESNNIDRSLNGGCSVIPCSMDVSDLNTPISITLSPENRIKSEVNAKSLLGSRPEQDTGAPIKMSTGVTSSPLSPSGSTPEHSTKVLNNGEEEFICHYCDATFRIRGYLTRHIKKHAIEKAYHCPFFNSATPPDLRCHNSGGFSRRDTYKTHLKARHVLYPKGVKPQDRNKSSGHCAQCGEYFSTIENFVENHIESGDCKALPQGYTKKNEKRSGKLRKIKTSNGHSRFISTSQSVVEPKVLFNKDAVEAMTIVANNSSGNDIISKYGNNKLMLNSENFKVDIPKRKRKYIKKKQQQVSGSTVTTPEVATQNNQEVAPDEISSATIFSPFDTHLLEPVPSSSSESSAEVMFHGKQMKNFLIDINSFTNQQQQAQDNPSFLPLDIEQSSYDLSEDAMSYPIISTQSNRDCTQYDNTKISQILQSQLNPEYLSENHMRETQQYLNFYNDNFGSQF
Test: PBM E-score (8-mer binding enrichment) (E-score (-0.5 to 0.5)); higher = stronger / more preferred TF binding
Conditions: protein concentration: 200 nM; construct: GST-full length
Method in brief: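 For each ungapped eight-base word taken together with its reverse complement, the Universal PBM Analysis Suite assigned an E-score. Binding data came from GST-tagged yeast transcription factors, applied at about 100-200 nM, on universal all-10-mer Agilent arrays made double-stranded by primer extension. Fluorescent anti-GST marked bound protein, and scans were normalised with masliner.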

| Sequence | PBM E-score |
| --- | --- |
| GGCGTTTA | 0.337 |
| CGTGCGGA | 0.3 |
| CGTTTATA | 0.331 |
| AGCCGTGG | 0.334 |
| CTCCCCTC | -0.3 |
| CCAGCCGC | 0.125 |
| AGGGCATG | 0.0868 |
| CTGGAGTC | -0.362 |
| TGCGGCCA | 0.233 |
| AATGGCAT | 0.356 |
| AGGGCGAC | 0.015 |
| AGCCATCC | 0.0193 |
| ACCCATAC | -0.0919 |
| GAGGCAGA | -0.118 |
| ACGCCGAG | 0.0836 |
| GGCGCGAC | 0.36 |
| AGGACCAT | -0.113 |
| AGCGGCAC | 0.457 |
| CTGGATAA | 0.0621 |
| CTTAAATC | 0.0764 |
| CACGCCTC | 0.205 |
| CATTATGG | -0.177 |
| CGATCAGA | -0.053 |
| ATGCCGGA | 0.0395 |
| ATTTGCCG | 0.335 |

| Sequence | PBM E-score |
| --- | --- |
| CATAGACA | 0.0911 |
| AGCATCGA | -0.0592 |
| GGGAGGCA | 0.00612 |
| CCGGCCGC | -0.018 |
| AAAAAGCC | 0.34 |
| ACCGTACC | -0.0289 |
| CCACACGC | 0.158 |
| CGATTAGA | 0.083 |
| TCCGCGGA | 0.0517 |
| ACCGTGCG | 0.371 |
| AAGAGCCT | 0.134 |
| AGGCATGA | -0.0157 |
| CAGTAGAG | -0.155 |
| AGCACTAA | 0.132 |
| CTCACGGA | 0.0462 |
| ACACGGTG | 0.154 |
| GCGGCCGA | 0.139 |
| ACCTGTAA | 0.00569 |
| ATATATAT | 0.303 |
| CGCGGCCG | 0.321 |
| ATGGCTAG | 0.0312 |
| CGCGCCAA | 0.132 |
| AGGTGGCA | 0.218 |
| AAGGCGCT | 0.396 |
| AACGGCTC | 0.407 |

| Sequence | PBM E-score |
| --- | --- |
| CGCGTGCC | 0.325 |
| ACAAACGG | 0.352 |
| ACGCGCGG | 0.316 |
| CTACGGCC | 0.126 |
| AGAGGCAG | -0.125 |
| CCGATGCC | 0.264 |
| GAAACGAC | 0.0801 |
| CGTGCAAC | 0.138 |
| AAGCGGGT | -0.0561 |
| TACGGTAA | 0.157 |
| CCGAACGG | 0.334 |
| CGCATCGA | 0.0903 |
| CTGTAGCC | 0.041 |
| AGACATTG | -0.194 |
| GCACGAAA | 0.326 |
| ACACGAAA | 0.0839 |
| TCCGGCAA | -0.00549 |
| AGGCCGCG | 0.244 |
| AGAGCCGA | 0.225 |
| CAGTGCCC | 0.108 |
| CTTCTAAA | 0.168 |
| CAACGCAC | 0.0556 |
| AGCCAAAC | 0.00731 |
| AGGCATCG | 0.348 |
| AGTTCATG | 0.0464 |

| Sequence | PBM E-score |
| --- | --- |
| AGGGCGAG | -0.12 |
| TCCTTGCA | -0.0871 |
| ATTACGGC | 0.341 |
| AGAATAAC | -0.00738 |
| CCCGCACG | 0.222 |
| GCCGGCAA | 0.106 |
| TGCAGGCA | -0.105 |
| CAGGCACG | 0.174 |
| ATAACCCC | -0.223 |
| ATTACTTC | -0.0579 |
| CGGCGCTC | 0.427 |
| AAAAACGA | 0.128 |
| AGCCGTGC | 0.465 |
| ACCATCAA | -0.149 |
| ATCGGCGA | 0.0557 |
| GATAAGGC | 0.216 |
| AGCGCGGA | 0.0636 |
| GGCGCCCC | 0.284 |
| CACGCACG | 0.203 |
| CAAGATCG | -0.123 |
| AGCCTATG | -0.0976 |
| ATAGAAAT | 0.197 |
| GAAGGGCA | 0.231 |
| CTAAGTAG | 0.0172 |
| ACGCACGA | 0.237 |

| Sequence | PBM E-score |
| --- | --- |
| ACGCCGAA | 0.21 |
| GGCCACAC | 0.0354 |
| GACGCCCC | -0.00392 |
| CAAGGCGA | 0.194 |
| AGCGTTTA | -0.127 |
| ATAGTGCC | 0.311 |
| AGACGCCG | 0.405 |
| AACGGGGA | -0.0385 |
| ATGCCGCA | 0.468 |
| GGGCGCTA | 0.0956 |
| AGACGCGC | 0.0493 |
| CGAGGCTC | 0.131 |
| CACCTCCG | -0.0858 |
| CGCGCGAA | 0.129 |
| CTGCACTC | 0.109 |
| ATATATAG | 0.318 |
| ACGAGCCG | 0.336 |
| GGAAAGGA | -0.0901 |
| GAGATATC | 0.0576 |
| GTCTACAA | -0.0248 |
| CAAAGGCA | 0.184 |
| AGTGGGGC | -0.231 |
| CGGCATTC | 0.441 |
| CCGCCGCA | 0.402 |
| AACGCGCC | 0.361 |

| Sequence | PBM E-score |
| --- | --- |
| GCGGCAAA | 0.383 |
| ATGCGCCA | 0.0976 |
| GAAAAGCC | 0.0718 |
| CCGTGCCA | 0.35 |
| ATCAACCG | -0.0921 |
| GGAGGCAC | 0.148 |
| AAGGGCGT | 0.0591 |
| ATGAGAAT | 0.146 |
| CACCACGA | -0.0238 |
| GCTAAAGA | 0.0376 |
| ACCGCGAT | 0.0376 |
| CATGATTA | 0.171 |
| GATCCATA | 0.134 |
| AAAACGCG | 0.251 |
| AAGGCAAG | 0.0628 |
| CCAACTAG | -0.0642 |
| CCCGTCCC | -0.249 |
| ATATCGCG | 0.127 |
| TATAGAGA | 0.0248 |
| AACCATTA | 0.123 |
| ACTCCGCG | 0.068 |
| GGGGCCCC | -0.2 |
| CCCATGCC | -0.0109 |
| CTGCACGA | -0.152 |
| CGCGCTAA | 0.227 |

| Sequence | PBM E-score |
| --- | --- |
| GCATAGAA | 0.133 |
| CCTAAAGC | 0.00183 |
| AGTTCGCC | 0.159 |
| GATGCCGA | 0.29 |
| TATCGTCA | -0.0796 |
| AGCCTTGG | -0.138 |
| CGGCATGA | 0.346 |
| CTTGCCGC | 0.309 |
| CCGCGTGC | 0.329 |
| CCCAACCC | -0.174 |
| TCGCGGAA | -0.0668 |
| CAGTCTGA | -0.0528 |
| AGCGCAGA | -0.0529 |
| ACGGTGCA | -0.00717 |
| TATTAGCA | 0.0213 |
| CTTTTTGC | 0.0819 |
| ACGGCAAG | 0.369 |
| GGCGCGCC | 0.423 |
| GGGCACCA | 0.056 |
| CACCTGCC | 0.055 |
| AGCCGCAT | 0.452 |
| CAAGACGG | -0.0357 |
| AAGGCAAT | 0.253 |
| AATCGCCG | 0.431 |
